This is a sample that favours compounds with a hit; in the whole collection about 4.1% have one here.
Mot1-301 SUMO: blocks SUMOylation pathway, rescuing yeast Mot1-301 growth; growth rescue, % at 18.8 µM; AID 2716; S. cerevisiae Mot1-301 growth rescue, ATP luminescence, 38.5C; percent above DMSO median, 100 means doubled; 1% of 320,000 active;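 active means every valid replicate shows activation above 250% relative to neutral control wells; inactive means the rest, any valid replicate at or below 250%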;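 further: OY570 slx delta 5 strain wells were the positive control but not used for scaling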
MEKK3 PB1 HTS: MEKK3-MEK5 PB1 interaction, increase or decrease; Q99759; bead-based flow cytometry, Alexa488-MEK5 binding to MEKK3; actives lie on both sides; 0 = blocked by unlabeled MEK5, 100 = vehicle; binding response (% of control), % at 10 µM; 1.4% of 290,000 active;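 active means binding response more than 3 SD above or below the average of its plate-row segment, actives on both sides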;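 further: Alexa488 bead fluorescence after subtracting the streptavidin-only scavenger bead signal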
Target sequence (Q99759 whole entry, looked up): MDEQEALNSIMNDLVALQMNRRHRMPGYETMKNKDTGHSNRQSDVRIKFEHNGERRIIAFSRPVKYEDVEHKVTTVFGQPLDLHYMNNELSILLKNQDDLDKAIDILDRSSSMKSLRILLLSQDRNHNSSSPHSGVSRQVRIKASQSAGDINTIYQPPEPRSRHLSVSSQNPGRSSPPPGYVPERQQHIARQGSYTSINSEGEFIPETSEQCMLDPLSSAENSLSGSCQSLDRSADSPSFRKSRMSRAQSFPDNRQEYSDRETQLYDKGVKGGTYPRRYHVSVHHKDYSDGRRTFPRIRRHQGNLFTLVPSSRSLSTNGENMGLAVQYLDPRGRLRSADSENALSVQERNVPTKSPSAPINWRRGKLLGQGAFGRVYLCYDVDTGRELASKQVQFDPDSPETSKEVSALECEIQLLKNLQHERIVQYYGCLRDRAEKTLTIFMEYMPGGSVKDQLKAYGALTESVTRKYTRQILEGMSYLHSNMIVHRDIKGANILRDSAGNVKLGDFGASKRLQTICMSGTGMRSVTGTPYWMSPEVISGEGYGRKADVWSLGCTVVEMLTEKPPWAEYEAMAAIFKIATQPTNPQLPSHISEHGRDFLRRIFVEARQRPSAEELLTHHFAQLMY
MEKK2wt PB1 HTS: raises or lowers MEK5 binding to wildtype human MEKK2 PB1 domain; 1.1% of 290,000 active; bead flow cytometry, Alexa488-MEK5 binding to MEKK2 WT; actives lie on both sides; AID 1531; binding response (% of control), % at 10 µM; in the data active means binding response below about 67% or above about 130%
CHT allo act: allosterically activates the human high affinity choline transporter; Q9GZV3; CHT-expressing cells, membrane potential dye, choline EC20; stronger effect = higher value; LV-AA mutant CHT in HEK293 cells; B-score at 10 µM; 0.49% of 310,000 active; AID 488977;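 active means initial fluorescence not abnormally high and integrated response B-score, plate-corrected, over 3 SD above library mean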
CHT inh: human CHT choline transport inhibition. 0.86% of 310,000 active. B-score at 10 µM. CHT-expressing cells, membrane potential dye, choline response; stronger effect = lower value. AID 488975. Q9GZV3;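 active means B-score over 3 SD under the library average, and starting fluorescence ratio not unusually high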;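 further: choline stimulus applied at its EC90 after an EC20 pre-addition; B-score computed on integrated fluorescence ratio after choline addition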
MEKK2 mut-MEK5: signal of MEK5 binding to mutant human MEKK2 PB1 domain | bead flow cytometry, Alexa488-MEK5 binding to MEKK2 mutant | percent response, % at 10 µM | 0.35% of 290,000 active; in the data active means percent response above about 24%, passing the limit was not always enough
* = called active by the depositor; i = inactive; x = no result shown; [ ] = another dose, or the depositor's remark.

SMILES	Mot1-301 SUMO	MEKK3 PB1 HTS	MEKK2wt PB1 HTS	CHT allo act	CHT inh	MEKK2 mut-MEK5
CCCc1nn2c(=O)cc(CSCC(=O)Nc3cccc(OC)c3)nc2s1	-8	93	96	i	i	-6
Cc1ccc(NC(=S)N/N=C/c2c(C)[nH]c3ccccc23)cc1	18	110	38*	i	i	50
COc1ccc2nc(NC(=O)CSc3nnc(C)n3N)sc2c1	305*	97	95	i	i	0
CC1(C)OC(=O)N(c2ccccc2)C12C=Cc1c(ccc3ccccc13)O2 (centres undefined)	274*	113	100	i	i	3
CCOCCCN(C)C1CCN(C(=O)c2oc3ccccc3c2NC(=O)COc2ccc(F)cc2)CC1	6	105	112	i	-7.2*	5
COc1ccc(CCNC(=O)CC2SC(=NCCc3ccccc3)NC2=O)cc1OC (centres undefined)	-12	97	96	i	i	-2
Cc1nnc(NC(=O)c2ccccc2Br)s1	302*	x	x	i	i	x
CCOC(=O)N1CCN(C(=O)C(=O)c2cn(CC(=O)N3CCCCCC3)c3ccccc23)CC1	1	97	2.0*	i	i	1
CC(C)N1CC(C(=O)Nc2ccccc2)CC1=O (centres undefined)	305*	92	111	i	i	-2
CC(/C=N/NC(=O)c1sc(N)nc1C)=C\c1ccccc1	-3	108	103	i	i	0
CCOC(=O)c1c(NC(=S)NNS(=O)(=O)c2ccc(Br)cc2)sc2c1CCCCC2	225	99	97	i	i	-3
COc1cc(OC)c2c(-c3ccccc3)cc(=O)oc2c1C(CC(=O)N1CCN(c2ccccc2)CC1)c1ccc(N(C)C)cc1 (centres undefined)	-9	89	85	i	i	-14
NC(=S)N=Nc1c(O)n(CCCl)c2ccc(Cl)cc12	341*	104	97	i	i	-3
Brc1ccccc1/C=N/Nc1ccc2ccccc2n1	12	101	126	i	i	15
COc1cc2ccccc2cc1C(=O)N(CCN(C)C)c1nc2ccc(C)cc2s1	4	100	135*	i	i	9
CC(=O)N1CC(C)Sc2ccc(S(=O)(=O)NC(C)c3ccccc3)cc21 (centres undefined)	4	80*[inhibitor]	64*[inhibitor]	i	i	-21
NS(=O)(=O)c1ccc(CCNC(=O)c2ccc(Cl)s2)cc1	0	106	115	i	i	10
COc1ccc(CN(C)Cc2nc3scc(-c4ccccc4)c3c(=O)[nH]2)cc1OC	-8	102	104	i	i	-1
COc1cc2c(C(=O)Nc3ccc4c(c3)OCO4)cn(CC(C)C)c(=O)c2cc1OC	343*	x	x	i	i	x
CCOC(=O)N1CCN(C(=O)CSc2nc3c(cnn3-c3ccc(Cl)cc3)c(=O)[nH]2)CC1	-10	110	110	i	i	9
O=[N+]([O-])c1ccc(/C=C/c2ccncc2)cc1	125	99	-2.0*[inhibitor]	i	i	8
O=C(Nc1nc2ccccc2s1)C1=NN(c2ccccc2)C(=O)CC1	17	100	100	i	i	-1
CN1CCN(C(=O)c2ccc3c(c2)N(C)C(=O)/C(=C/c2cccc(Cl)c2)S3)CC1	7	104	137*	i	i	17
Cc1ccc(C)c(N(CC(=O)NC2CCCC2)C(=O)CCC(=O)Nc2cc(C)on2)c1	18	100	103	i	i	2
COc1ccccc1CCNC(=O)c1ccc2nc[nH]c2c1	1	100	99	i	i	-4
SMILES	Mot1-301 SUMO	MEKK3 PB1 HTS	MEKK2wt PB1 HTS	CHT allo act	CHT inh	MEKK2 mut-MEK5
CC(=O)OCC(=O)[C@@]1(O)CC[C@H]2[C@@H]3CCC4=CC(=O)C=C[C@]4(C)[C@@]3(F)[C@@H](O)C[C@@]21C	0	x	x	i	i	x
Cn1c(=O)[nH]c(=O)c2c1nc(N1CCN(Cc3ccccc3)CC1)n2CCCc1ccccc1	-28	101	100	i	i	-1
CCCCC(NC(=O)c1ccc(C#N)cc1)C(=O)NCCC (centres undefined)	-10	x	x	x	x	x
COc1ccccc1N1CCN(S(=O)(=O)c2cn(C)nc2C)CC1	-7	97	97	i	i	-2
CN(C)c1ccc(/C=C2\CCC/C(=C\c3ccccc3)C2=O)cc1	16	121	15*	i	i	21
COc1ccc(CCN2CC(C(=O)Nc3nccs3)CC2=O)cc1OC (centres undefined)	1	x	x	x	x	x
CC(=O)Nc1ccc(S(=O)(=O)N2CCN(C(=O)c3ncoc3-c3cccc(F)c3)CC2)cc1	329	95	93	i	i	-8
CC[n+]1c(/C=C/c2ccc(N(C)C)cc2)ccc2ccccc21	-19	95	4.0*	i	i	34
O=C(NCCN1CCCCC1)Nc1cccc(F)c1	3	103	104	i	i	10
COc1ccc(-c2cn(-c3ccc(Br)cc3)c3[n+]2CCS3)cc1	x	98	102	i	i	0
COc1ccc(CNC(=O)C2CCN(S(=O)(=O)c3cccc4cccnc34)CC2)cc1	6	112	106	i	i	0
Cc1nc(NC2=NCN(C3CCCCC3C)CN2)nc2ccccc12 (centres undefined)	x	102	139*	x	x	11
O=[N+]([O-])c1ccc(/C=N/n2cnc3ccccc32)s1	378*	102	97	i	i	-1
Nc1ccc(N2CCCCC2)c2nonc12	x	88	82	i	-7.6*	-5
O=Cc1c(C(=O)O)n(CC(=O)O)c2ccccc12	5	134*	106	i	i	1
CCc1nnc(NC(=O)CSc2nc3cccnc3n2Cc2ccccc2)s1	305*	106	108	i	i	2
COC(=O)c1ccccc1S(=O)(=O)N1CCC(C(=O)Nc2ccc(N3CCOCC3)cc2)CC1	-13	x	x	x	x	x
CC1Cc2cc(S(=O)(=O)N3CCC(C(N)=O)CC3)ccc2N1C(=O)C1CC1 (centres undefined)	-8	2.0*[inhibitor]	0.0*[inhibitor]	i	i	-17
O=C(CN1C(=O)c2ccccc2S1(=O)=O)NCc1ccc(F)cc1	3	72*[inhibitor]	94	i	i	-6

Screening results: PubChem BioAssay, several laboratories
